Records with an inconclusive call do not appear. A number with no mark means an inactive call. The source made the active and inactive calls. Calls come from the whole dose curve; as a rule, active = well fitted inhibition curve with a large enough effect; inconclusive = small, poorly fitted or top-dose-only effect; inactive = no such curve, though single readings can be large or run the other way.
test: qHTS to identify inhibitors of the type 1 interferon - major histocompatibility complex class I in skeletal muscle: primary screen against the NCATS Mechanism Interrogation Plate v5.0 (MIPE) Libary (AID 1347411); settings: iHSKM cells + IFN-b, HiBiT-tagged MHC-I luminescence, 24 h; series mostly up to 45.8 µM; activity change, negative = inhibition: at the top concentration; note: nearly all actives have a fitted effect of over 65% in size;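 for activity change, negative = inhibition: plate controls were vehicle for no effect and reference inhibitor for full effect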
Outline: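 HLA-B HiBit myoblasts, dexamethasone-free medium + 4 ng/ml IFN-b, 24 h compound, 11-pt 1:3 from 46 uM final. Readout: Nano-Glo HiBiT lytic luminescence after 10 min lysis, RT.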
Potency is the fitted concentration of half-maximal effect.

Compound | activity change, negative = inhibition | Potency
Cc1ccc(S(=O)(=O)Nc2nc3ccccc3nc2Nc2ccc3nsnc3c2)cc1 | -3.24% [at 15.5 µM] | –
Nc1ncnc2c1ncn2[C@@H]1O[C@H](CO)[C@@H](O)[C@@H]1O | -16.8% | –
Cc1nc2c([nH]1)CCN(C(=O)c1ccc(NC(=O)c3ccccc3-c3ccccc3)cc1)c1ccccc1-2 | 15.7% | –
CN(C)N=Nc1nc[nH]c1C(N)=O | -3.71% | –
CC1CNc2c(cccc2S(=O)(=O)N[C@@H](CCCN=C(N)N)C(=O)N2CC[C@@H](C)C[C@@H]2C(=O)O)C1 (stereo partly specified) | -9.42% | –
Cc1cc2c(cc1C1(c3ccc(C(=O)O)cn3)CC1)C(C)(C)CCC2(C)C | 0.232% | –
NCC1CCC(C(=O)O)CC1 (stereo unspecified) | -16.3% [at 15.5 µM] | –
CN1CCN2c3ncccc3Cc3ccccc3C2C1 (stereo unspecified) | 3.27% | –
O=C1C(c2c(O)[nH]c3ccccc23)=Nc2ccccc21 | -0.898% | –
CN1CC(=O)NC1=NC(=O)Nc1cccc(Cl)c1 | -16% | –
CCCCC(C)(C)[C@H](O)C=C[C@H]1[C@H](O)CC(=O)[C@H]1CC=CCCCC(=O)O | -72.3% | –
O=S(=O)(O)c1ccc2cc(N=Nc3cc(S(=O)(=O)O)c4cccnc4c3O)ccc2c1 | -54.4% | –
Cc1cccc(-c2[nH]c(C(C)(C)C)nc2-c2ccc3c(c2)OCO3)n1 | -22.5% | –
O=[N+]([O-])c1ccc(Nc2ccccc2-c2ccccc2)c2nonc12 | – | 26.2 µM (active)
CC(C)CNc1ccnc(NCc2csc(-c3ccccc3)n2)n1 | – | 16.5 µM (active)
CC(C)C[C@@H](N)[C@H](O)C(=O)N[C@H](C(=O)N[C@H](C(=O)N[C@@H](CC(=O)O)C(=O)O)C(C)C)C(C)C | 8.43% | –

Reference: PubChem BioAssay (NCATS)
